Experimental data published in PubChem BioAssay (Tox21).
Values joined by “and” are separate entries in the source; they are usually repeats but may differ in a detail not shown here. Equal entries are not always repeated. Inconclusive results are not listed. Entries that show only a call come without a potency. A number with no mark means an inactive call. Active and inactive are the calls of the source. Calls follow the shape of the dose curve; as a rule, active = well fitted inhibition curve with a large enough effect in the repeat runs; inconclusive = weak or mixed curves; inactive = no such curve, though single readings can be large or run the other way.

Each compound was assayed against Estrogen receptor (Homo sapiens) (UniProt P03372) (assay: qHTS assay to identify small molecule antagonists of the estrogen receptor alpha (ER-alpha) signaling pathway using the BG1 cell line in the presence of 0.1 nM 17-beta-estradiol (AID 1259244; also: nearly all actives have a fitted effect of over 50% in size)). Settings: VM7Luc4E2 (BG1) ERE-luciferase, antagonist mode, 0.1 nM E2, 22 h; series mostly up to 92.4 µM; activity change, negative = inhibition: at the top concentration.
Estrogen receptor (Homo sapiens), sequence (P03372 whole entry, looked up): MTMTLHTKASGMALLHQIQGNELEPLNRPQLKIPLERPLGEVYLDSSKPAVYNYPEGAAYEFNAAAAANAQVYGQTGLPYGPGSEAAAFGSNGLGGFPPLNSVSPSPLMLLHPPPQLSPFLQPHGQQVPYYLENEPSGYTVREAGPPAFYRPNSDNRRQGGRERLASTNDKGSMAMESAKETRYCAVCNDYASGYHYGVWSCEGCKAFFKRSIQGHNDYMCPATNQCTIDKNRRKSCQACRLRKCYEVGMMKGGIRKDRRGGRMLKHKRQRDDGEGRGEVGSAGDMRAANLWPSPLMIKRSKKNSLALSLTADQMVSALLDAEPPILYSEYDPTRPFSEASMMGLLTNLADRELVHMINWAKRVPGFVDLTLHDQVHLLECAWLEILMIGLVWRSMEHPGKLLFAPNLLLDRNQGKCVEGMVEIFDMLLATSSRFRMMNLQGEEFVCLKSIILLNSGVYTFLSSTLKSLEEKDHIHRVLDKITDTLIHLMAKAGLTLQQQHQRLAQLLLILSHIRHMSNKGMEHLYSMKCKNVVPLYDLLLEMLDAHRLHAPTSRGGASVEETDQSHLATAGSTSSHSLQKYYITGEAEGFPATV
Source text: National Center for Advancing Translational Sciences [NCATS]
NIH Chemical Genomics Center [NCGC]
U.S. Environmental Protection Agency [EPA]
National Institutes of Environmental Health Sciences [NIEHS]
National Toxicology Program [NTP]
U.S. Food and Drug Administration [FDA]
Estrogen receptor (ER), a member of the nuclear hormone receptor plays an important role in development, metabolic homeostasis and reproduction. Two subtypes of ER, ER-alpha and ER-beta, have similar expression patterns with some uniqueness in both types. Endocrine disrupting chemicals (EDCs) and their interactions with steroid hormone receptors like ER causes disruption of normal endocrine function. Therefore, it is important to understand the effect of environmental chemicals in ER signaling pathway. For identifying ER antagonists, VM7Luc4E2 cell line was used to screen against Tox21 compound libraries.
VM7Luc4E2 cell line (provided by Denison MS, University of California) endogenously express full-length ER-alpha and is stably transfected with a plasmid containing four estrogen responsive elements (ERE) upstream of a luciferase reporter gene. The current screening for identification of ER-alpha inhibitors against Tox21 compound libraries used lower concentration (0.1 nM) of 17beta-Estradiol as a stimulator.
Tox21 Assay Protocol Summary:
VM7Luc4E2 cells were cultured in phenol red free assay medium containing 10% charcoal stripped FBS for 5 days prior to the assay. The cells were dispensed at 4,000 cells/well in 4 uL of assay medium into white wall/solid-bottom 1536-well plates (Corning Life Sciences, Corning, NY) using a Multidrop Combi (ThermoFisher Scientific, Waltham, MA) dispenser. After the assay plates were incubated at 37C and 5% CO2 for 24 hr, 23 nL of compounds dissolved in DMSO, positive controls or DMSO only was transferred to the assay plates by a Pintool station (Kalypsys, San Diego, CA). The transfer of compounds was followed by the addition of 1 uL of 0.1 nM (final concentration) agonist (17beta-Estradiol)/assay medium using a Flying Reagent Dispenser (FRD, Aurora Discovery, San Diego, CA). The plates were incubated at 37C and 5% CO2 for 22 hr. For luciferase reporter gene assay, 4 uL of ONE-Glo reagent (Promega Corporation, Madison, WI) was added to each well using the FRD and after 30 min incubation at room temperature luminescence intensity was measured using ViewLux plate reader (PerkinElmer, Shelton, CT).
Potency is read from the fitted curve at half-maximal effect.

Compound	Potency	activity change, negative = inhibition
Cc1ccc([N+](=O)[O-])cc1N	inactive	–
Nc1cccc(C(F)(F)F)c1	inactive	–
CCCCC(=O)O	inactive	–
Cc1ccccc1Cl	inactive	–
CC(=O)OC(C)(C)C1CC=C(C)CC1 (stereo not given)	inactive	–
Cc1ccncc1	inactive	–
O=C(O)C1=NN(c2ccc(S(=O)(=O)O)cc2)C(=O)C1	inactive	–
CN1CCCC1=O	inactive	–
NC(N)=S	inactive	–
CC/C=C(\C(=O)N[C@@H]1C(=O)N2C(C(=O)OCOC(=O)C(C)(C)C)=C(COC(N)=O)CS[C@H]12)c1csc(N)n1	inactive	–
Cc1cc(C)c(O)c(C)c1	inactive	–
CCCCCCC(=O)O	inactive	–
Cc1nnc(NS(=O)(=O)c2ccc(N)cc2)s1	inactive	–
CCOC(=O)c1ccc(O)cc1	inactive	–
Cc1cc(C)cc(O)c1	inactive	–
COc1ccc([C@@H]2CC(=O)c3c(O)cc(O[C@@H]4O[C@H](CO[C@@H]5O[C@@H](C)[C@H](O)[C@@H](O)[C@H]5O)[C@@H](O)[C@H](O)[C@H]4O)cc3O2)cc1OC	inactive	–
CCCCCCCC(=O)O	inactive	–
COc1cc(NC(=O)CC(C)=O)c(OC)cc1Cl	–	-28.3%
Cc1ccc(C(C)C)cc1	inactive	–
NC(=O)NC(N)=O	inactive	–

Compound	Potency	activity change, negative = inhibition
O=C1C(N(CO)C(=O)NCO)N(CO)C(=O)N1CO (stereo not given)	inactive	–
N[C@@H](Cc1cc(I)c(Oc2ccc(O)c(I)c2)c(I)c1)C(=O)O	–	-19.6%
OCC(O)CS (stereo not given)	–	3.09% [at 42.5 µM]
OC[C@H]1O[C@@H](Oc2ccc(O)cc2)[C@H](O)[C@@H](O)[C@@H]1O	inactive	–
Nc1cccc(N)n1	inactive	–
CN=C(NC#N)NCCSCc1nc[nH]c1C	inactive	–
C=CC(=O)NCOCCCC	inactive	–
O=C(Cl)c1ccc(C(=O)Cl)cc1	inactive	–
COc1ccc(N)c(OC)c1	–	0% [at 42.5 µM]
CC(C)=CCC/C(C)=C/C=O	inactive	–
CC(=O)Nc1ccc(CC(=O)O)cc1	inactive	–
O=C(c1ccccc1)c1ccc(O)c(O)c1O	inactive	–
COc1ccc2cc3[n+](cc2c1OC)CCc1cc2c(cc1-3)OCO2	1.55 µM (active) and 11.9 µM (active)	–
CCCCCCCCO	inactive	–
CC(=O)c1nccs1	inactive	–
O=C1CCCCCCCCCCC1	inactive	–
N#CCC(=O)O	inactive	–
CC(=O)CC(=O)N(C)C	inactive	–
CCCCCCCCCCCC(=O)N(C)CC(=O)O	inactive	–
CC(O)CNCC(C)O (stereo not given)	inactive	–
